From PubChem BioAssay (NCI)
About 83,000 compounds went through this panel and 20% of them were active in at least one assay; those are over-represented in the sample as a whole.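 Interpretation: 100, growth as untreated; towards 0, rising growth inhibition; 0, no net growth; 0 to -100, cell death. Compounds scoring below 10 were considered active.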 Active and inactive are the calls of the source.

What was measured:
Test in all cases: NCI-60 one-dose screen, 48 h (100 = growth as untreated, 0 = no growth, -100 = all killed)
Settings in all cases: 10 µM unless noted
RPMI-8226 leukemia = tested on: RPMI-8226 leukemia
OVCAR-5 ovarian = tested on: OVCAR-5 ovarian
OVCAR-4 ovarian = tested on: OVCAR-4 ovarian
SK-OV-3 ovarian = tested on: SK-OV-3 ovarian
IGROV1 ovarian = tested on: IGROV1 ovarian
OVCAR-3 ovarian = tested on: OVCAR-3 ovarian
HS 578T breast = tested on: HS 578T breast
NCI/ADR-RES ovarian = tested on: NCI/ADR-RES ovarian
T-47D breast = tested on: T-47D breast
BT-549 breast = tested on: BT-549 breast
MDA-MB-435 melanoma = tested on: MDA-MB-435 melanoma
SW-620 colon = tested on: SW-620 colon
MCF7 breast = tested on: MCF7 breast
HCT-116 colon = tested on: HCT-116 colon
HCC-2998 colon = tested on: HCC-2998 colon
KM12 colon = tested on: KM12 colon
OVCAR-8 ovarian = tested on: OVCAR-8 ovarian

Measured: growth

COc1ccc(C(=O)/C=C/c2ccc(C)cc2)cc1OC
inactive: RPMI-8226 leukemia 18.9% | OVCAR-5 ovarian 90.1% | OVCAR-4 ovarian 72.6% | SK-OV-3 ovarian 97.7% | HS 578T breast 107% | NCI/ADR-RES ovarian 71.2% | T-47D breast 59.3% | BT-549 breast 89.8% | MDA-MB-435 melanoma 97.1% | SW-620 colon 24.7% | MCF7 breast 35.5% | HCT-116 colon 30.1% | HCC-2998 colon 90.1% | KM12 colon 20.1%
active: IGROV1 ovarian -18.8% | OVCAR-3 ovarian 4.42%

CCOC(=O)c1cnc2c(C)cc(C)cc2c1NCCCN(C)C
active: RPMI-8226 leukemia 7.09% | IGROV1 ovarian 5.17%
inactive: OVCAR-5 ovarian 38.6% | OVCAR-4 ovarian 44.4% | SK-OV-3 ovarian 38.6% | OVCAR-3 ovarian 34.5% | HS 578T breast 65.7% | NCI/ADR-RES ovarian 31.7% | T-47D breast 54.5% | BT-549 breast 61.3% | MDA-MB-435 melanoma 32.3% | SW-620 colon 30.3% | MCF7 breast 15.1% | HCT-116 colon 15.4% | HCC-2998 colon 29% | KM12 colon 31.6%

O=C(CN1CCN(c2ccc(Cl)cc2)CC1)N1CCN(c2nnc(-c3ccc(Cl)cc3)c(-c3ccc(Cl)cc3)n2)CC1
active: RPMI-8226 leukemia 8.48%
inactive: OVCAR-5 ovarian 103% | OVCAR-4 ovarian 74.2% | SK-OV-3 ovarian 111% | IGROV1 ovarian 37.7% | OVCAR-3 ovarian 78.4% | HS 578T breast 71.7% | NCI/ADR-RES ovarian 72.9% | T-47D breast 52.4% | MDA-MB-435 melanoma 73.4% | SW-620 colon 80.6% | MCF7 breast 56.7% | HCT-116 colon 47.2% | HCC-2998 colon 84.9% | KM12 colon 63%

CCN(CC)CCOCC[C@H]1CC[C@H]2[C@@H]3[C@H](C)Cc4cc(OS(N)(=O)=O)ccc4[C@H]3CC[C@]12C
active: RPMI-8226 leukemia -56.4% | OVCAR-5 ovarian -50.1% | OVCAR-4 ovarian 8.49% | SK-OV-3 ovarian -94.8% | OVCAR-3 ovarian -86.5% | HS 578T breast -44.6% | NCI/ADR-RES ovarian -70.2% | T-47D breast -46.4% | BT-549 breast -53.4% | MDA-MB-435 melanoma -63.7% | SW-620 colon -77.5% | MCF7 breast -63.1% | HCT-116 colon -98.4% | HCC-2998 colon -92.7% | KM12 colon -80.8%

Cc1sc2nc3c4ccccc4c(NCCCN(C)C)nn3c(=O)c2c1C
inactive: OVCAR-5 ovarian 71% | OVCAR-4 ovarian 65.8% | SK-OV-3 ovarian 65.7% | IGROV1 ovarian 23.4% | OVCAR-3 ovarian 59.2% | HS 578T breast 71.6% | NCI/ADR-RES ovarian 66.8% | T-47D breast 85.2% | BT-549 breast 66.7% | MDA-MB-435 melanoma 24.8% | MCF7 breast 23.8% | HCT-116 colon 36.1% | KM12 colon 31.5%
active: RPMI-8226 leukemia -56.4% | SW-620 colon -43.7%

COc1ccc(CC(=O)Nc2nn3c(-c4cc(C(F)(F)F)cc(C(F)(F)F)c4)nnc3s2)cc1
inactive: RPMI-8226 leukemia 39.7% | OVCAR-8 ovarian 65% | OVCAR-5 ovarian 96% | OVCAR-4 ovarian 66.3% | OVCAR-3 ovarian 53.5% | HS 578T breast 75.6% | NCI/ADR-RES ovarian 69.1% | T-47D breast 42.7% | MDA-MB-435 melanoma 57.1% | SW-620 colon 84.2% | MCF7 breast 66.9% | HCT-116 colon 61.9% | KM12 colon 65.7%

O=C(/C=C/c1ccc([N+](=O)[O-])cc1)c1ccc2c3c(cccc13)CC2
active: RPMI-8226 leukemia -14.1% | HS 578T breast -4.95%
inactive: OVCAR-8 ovarian 28.7% | OVCAR-5 ovarian 89.8% | OVCAR-4 ovarian 75.8% | SK-OV-3 ovarian 91.4% | OVCAR-3 ovarian 66.9% | NCI/ADR-RES ovarian 83.3% | T-47D breast 69.1% | BT-549 breast 84% | MDA-MB-435 melanoma 97.8% | SW-620 colon 47.1% | MCF7 breast 22% | HCT-116 colon 38.6% | HCC-2998 colon 79.3% | KM12 colon 72.5%

COc1cc(-c2n[nH]nc2-c2ccccn2)cc(OC)c1OC
inactive: RPMI-8226 leukemia 85.1% | OVCAR-5 ovarian 100% | OVCAR-4 ovarian 88.2% | SK-OV-3 ovarian 98.5% | IGROV1 ovarian 78.2% | OVCAR-3 ovarian 102% | HS 578T breast 98% | NCI/ADR-RES ovarian 77.9% | T-47D breast 87.2% | BT-549 breast 117% | MDA-MB-435 melanoma 106% | SW-620 colon 106% | MCF7 breast 96.2% | HCC-2998 colon 105% | KM12 colon 102%

COc1cc(/C=C/C(=O)C(C(=O)/C=C/c2ccc(OC(=O)CCNc3nnc(C)s3)c(OC)c2)C(=O)CCNc2nnc(C)s2)ccc1OC(=O)CCNc1nnc(C)s1
active: OVCAR-8 ovarian 7.54% | IGROV1 ovarian -37.6% | OVCAR-3 ovarian 2.15% | BT-549 breast -44% | MDA-MB-435 melanoma -27.5% | SW-620 colon -19.5% | HCT-116 colon -31.6% | HCC-2998 colon -46.7% | KM12 colon -39.2%
inactive: OVCAR-5 ovarian 37.1% | OVCAR-4 ovarian 35.9% | SK-OV-3 ovarian 45.4% | HS 578T breast 18.2% | NCI/ADR-RES ovarian 31.8% | T-47D breast 41.4%

COc1ccc2c(=O)c(OC)c(-c3cc(OC)c(OC)c(OC)c3)oc2c1
inactive: RPMI-8226 leukemia 92.6% | OVCAR-5 ovarian 101% | OVCAR-4 ovarian 96.6% | SK-OV-3 ovarian 114% | OVCAR-3 ovarian 98.6% | HS 578T breast 91.9% | NCI/ADR-RES ovarian 83.9% | T-47D breast 76.1% | BT-549 breast 117% | MDA-MB-435 melanoma 105% | SW-620 colon 92.2% | MCF7 breast 88% | HCT-116 colon 87.2% | HCC-2998 colon 82.5% | KM12 colon 97.8%

CN(C)CCCNc1nn2c(=O)c3ccccc3nc2c2ccccc12
inactive: RPMI-8226 leukemia 48.8% | OVCAR-5 ovarian 80.9% | OVCAR-4 ovarian 77.4% | SK-OV-3 ovarian 54.6% | OVCAR-3 ovarian 57.7% | HS 578T breast 61.6% | NCI/ADR-RES ovarian 72.7% | T-47D breast 92.5% | BT-549 breast 75.6% | MDA-MB-435 melanoma 74.7% | SW-620 colon 57.9% | MCF7 breast 26.7% | HCT-116 colon 25.2% | HCC-2998 colon 70.6% | KM12 colon 66.1%
active: IGROV1 ovarian -12.2%

Clc1ccc2nc(CI)c(CI)nc2c1
active: RPMI-8226 leukemia -36.6%
inactive: OVCAR-8 ovarian 93% | OVCAR-5 ovarian 91% | OVCAR-4 ovarian 100% | SK-OV-3 ovarian 98.8% | OVCAR-3 ovarian 65.4% | HS 578T breast 158% | NCI/ADR-RES ovarian 100% | T-47D breast 85.3% | BT-549 breast 73.1% | MDA-MB-435 melanoma 23.8% | SW-620 colon 25.1% | MCF7 breast 22.4% | HCT-116 colon 11% | HCC-2998 colon 100% | KM12 colon 101%

[N-]=[N+]=NCc1cccc(/C(O)=C/C(=O)C(=O)O)c1
inactive: OVCAR-8 ovarian 79.4% | OVCAR-5 ovarian 63.5% | OVCAR-4 ovarian 94.9% | SK-OV-3 ovarian 107% | OVCAR-3 ovarian 126% | HS 578T breast 82.6% | NCI/ADR-RES ovarian 78.6% | T-47D breast 86.6% | BT-549 breast 113% | MDA-MB-435 melanoma 140% | SW-620 colon 94.9% | MCF7 breast 98.6% | HCT-116 colon 91.3% | HCC-2998 colon 88.5% | KM12 colon 97.4%

O=C(O)C1CCN(S(=O)(=O)c2ccc(-c3ccccc3)cc2)CC1
inactive: RPMI-8226 leukemia 58.7% | OVCAR-8 ovarian 81.4% | OVCAR-5 ovarian 125% | OVCAR-4 ovarian 106% | SK-OV-3 ovarian 111% | OVCAR-3 ovarian 112% | HS 578T breast 113% | NCI/ADR-RES ovarian 117% | T-47D breast 107% | BT-549 breast 109% | MDA-MB-435 melanoma 120% | SW-620 colon 98.2% | MCF7 breast 101% | HCC-2998 colon 93.6% | KM12 colon 111%

FC(F)(F)c1cc(-c2nnc3n2N=C(N2CCCC2)CS3)cc(C(F)(F)F)c1
inactive: RPMI-8226 leukemia 95% | OVCAR-8 ovarian 74.4% | OVCAR-5 ovarian 106% | OVCAR-4 ovarian 102% | SK-OV-3 ovarian 21% | IGROV1 ovarian 87% | OVCAR-3 ovarian 53.6% | HS 578T breast 46.8% | NCI/ADR-RES ovarian 80.2% | T-47D breast 64% | MDA-MB-435 melanoma 96.8% | SW-620 colon 95.9% | MCF7 breast 95.3% | HCT-116 colon 42.5% | KM12 colon 89.2%

O=C(Nc1nc2ccc(OC(F)(F)F)cc2s1)c1ccc(F)cc1
active: SK-OV-3 ovarian 4.63% | OVCAR-3 ovarian -37.8% | NCI/ADR-RES ovarian 6.2% | T-47D breast -10.8% | MCF7 breast -0.0548% | HCT-116 colon -28% | HCC-2998 colon 3.77% | KM12 colon 2.23%
inactive: OVCAR-8 ovarian 17.8% | OVCAR-5 ovarian 43% | OVCAR-4 ovarian 25.5% | IGROV1 ovarian 31.1% | HS 578T breast 38.6% | BT-549 breast 39.2% | MDA-MB-435 melanoma 15.1% | SW-620 colon 13.3%

O=C(CN1CCN(c2ccc(Cl)cc2)CC1)N1CCN(c2nnc(-c3ccccc3)c(-c3ccccc3)n2)CC1
inactive: OVCAR-5 ovarian 86.4% | OVCAR-4 ovarian 30.6% | SK-OV-3 ovarian 85% | OVCAR-3 ovarian 40.9% | HS 578T breast 62.6% | NCI/ADR-RES ovarian 39.2% | T-47D breast 19.7% | BT-549 breast 44.9% | MDA-MB-435 melanoma 48.8% | SW-620 colon 46.9% | MCF7 breast 20.9% | HCT-116 colon 16.7% | HCC-2998 colon 56.9% | KM12 colon 36.6%
active: RPMI-8226 leukemia -23.4%

CCCCCCCCCCCCC1CCCC(C)C1 (stereo not given)
inactive: RPMI-8226 leukemia 99% | OVCAR-8 ovarian 102% | OVCAR-5 ovarian 105% | SK-OV-3 ovarian 99.7% | IGROV1 ovarian 91.6% | OVCAR-3 ovarian 108% | HS 578T breast 93.3% | NCI/ADR-RES ovarian 95.3% | T-47D breast 96.4% | BT-549 breast 102% | MDA-MB-435 melanoma 104% | SW-620 colon 101% | MCF7 breast 93.6% | HCT-116 colon 94.9% | HCC-2998 colon 97.7% | KM12 colon 91.3%
